From PubChem BioAssay AID743287 (Broad Institute, 2014) come the findings set out here.

The structures appear in SMILES notation. “And” between values parts separate entries of the source, which are not always exact repeats. Equal entries are not always repeated. The campaign covered roughly 370,000 compounds. About 2,300 (0.62%) were called active.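 Rule for the calls: active = lowest replicate activation of at least 40%, so every replicate reaches that level; inactive = the rest.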 The sample as a whole holds a higher share of actives than the screen did.

The assay is described as follows: primary screen for activators of insulin secretion dependent on glucose, INS-1E cells, GLuc reporter luminescence (AID 743287).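 Note: 0% = median of neutral control wells and 100% = median of IBMX positive control wells.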 To be noted: INS-1E GLuc reporter insulin secretion, 2-3 h, at 16.6 µM, stronger effect = higher value.
On to `Cc1c(C(=O)N(C)CCc2cnn(C)c2)oc2c(F)cccc12`, for which the activation was 44.6% (active).
As for `CCOC(=O)c1sc2nc(C)nc(Nc3ccc(OC)c(OC)c3)c2c1C`, the activation is 15.4% (inactive).
The value for `CCCCCCCCCCOC(=O)Cn1c(COc2ccc(C)cc2)[n+](C)c2ccccc21` was 193% (active); that for `C[C@H](CO)N1C[C@H](C)[C@@H](CN(C)CC2CC2)Oc2ccc(NS(=O)(=O)c3cn(C)cn3)cc2CC1=O` was 9.55% (inactive).
On to `CCOC(=O)c1cc(S(=O)(=O)NCCc2ccc(OC)c(OC)c2)cn1C`, for which the activation is 13.8% (inactive).
Consider `CNC[C@H]1Oc2cc(C#CCOC)ccc2S(=O)(=O)N([C@@H](C)CO)C[C@H]1C`, for which the activation was 4.43% (inactive).
Take `N#Cc1ccc(-c2ccc([C@@H]3[C@H]4CNC[C@@H]3N4Cc3cc(F)ccc3F)cc2)cc1`: the activation is 137% (active).
As to `COc1ccc(CCNC(=O)CCc2ccccc2O)cc1OC`, the activation was 55.3% (active).
Turning to `C[C@H](CO)N1C[C@H](C)[C@@H](CN(C)C(=O)C2CCCCC2)OCCCC[C@H](C)Oc2ccc(N(C)C)cc2C1=O`, the activation is -2.98% (inactive).
Turning to `O=C(c1ccc(F)cc1)N1CC(=O)N2[C@@H](CO)[C@@H](c3ccc(C#Cc4ccc(F)cc4)cc3)[C@@H]2C1`, the activation was -24.9% (inactive).
To `COC(=O)c1ccc(C(=O)Nc2cc(Cl)ccc2Cl)cc1NC(=O)c1ccccc1C` belongs 82.6% (active); to `COc1ccc(-c2ccccc2[C@H]2[C@@H](CO)N(C(=O)c3cccnc3)[C@H]2C#N)cc1`, -2.16% (inactive); to `C[C@@H]1CN([C@H](C)CO)C(=O)c2cc(NC(=O)Cn3cnnn3)ccc2O[C@@H]1CN(C)C(=O)Nc1ccc2c(c1)OCO2`, 6.33% (inactive).
The value for `CN1C(=O)c2cc(NC(=O)c3ccno3)ccc2OC[C@H]2O[C@@H](CC(=O)NCC(F)(F)F)CC[C@@H]21` was 19.2% (inactive); that for `C[C@@H]1CN(C)C(=O)c2cc([N+](=O)[O-])ccc2O[C@@H]1CN(C)C(=O)OC(C)(C)C` was 16% (inactive).
The value for `COc1ccc(C2CC(=O)Nc3sc(=N)c4c(N)c(C#N)c(N)nc4c32)cc1OC` (stereo not drawn) was 70.3% (active); that for `CCOC(=O)c1cnc2c(c(C)nn2CC)c1Cl` was 7.57% (inactive).
In the case of `Cc1cccc(-c2ccc(C3[C@H]4CNC[C@@H]3N4S(=O)(=O)c3ccccc3F)cc2)c1` (stereo partly drawn), the activation is -12.2% (inactive) and 1.38% (inactive).
To `N#Cc1ccc(OCCCN2CCC(C(O)(c3ccccc3)c3ccccc3)CC2)c(F)c1` belongs -32.8% (inactive); to `O=c1[nH]c2ccccc2n1C1CCN(CCOc2ccccc2)CC1`, -4.23% (inactive).
To `Cc1ccc(S(=O)(=O)Nc2ccc3c(c2)C(=O)N([C@@H](C)CO)C[C@@H](C)[C@@H](CN(C)S(=O)(=O)c2ccc(C)cc2)O3)cc1` belongs -10.5% (inactive); to `Cc1ccc(C(C)C)cc1OCCN1CCCC1`, 12.9% (inactive).
The value for `C[C@@H]1CN([C@@H](C)CO)C(=O)c2cccc(N(C)C)c2O[C@H]1CN(C)S(=O)(=O)c1cccs1` was 4.92% (inactive); that for `C[C@H]1CN([C@@H](C)CO)C(=O)c2c(c3ccccc3n2C)-c2ccccc2CO[C@@H]1CN(C)C(=O)Nc1ccnc(N2CCOCC2)c1` was -10.3% (inactive).
Turning to `CNC[C@@H]1Oc2ccc(NC(C)=O)cc2CC(=O)N(C)C[C@@H]1C`, the activation is 3.12% (inactive).
As to `CCCC#Cc1ccc([C@H]2[C@H]3CN(C(=O)Nc4cccc(F)c4)CC(=O)N3[C@H]2CO)cc1`, the activation is -20.8% (inactive).
Regarding `C[C@@H]1CN(C)C(=O)c2cccc(N(C)C)c2O[C@H]1CN(C)S(C)(=O)=O`, the activation was 23.8% (inactive).
Turning to `CCOc1ccc(C(C)=O)cc1COC(=O)CN1C(=O)NC2(CCCC2)C1=O`, the activation was 241% (active).
`COc1ccc(-c2cc(NC=O)c3ncc(-c4ccccc4)n3c2)cc1OC`: the activation is 2.43% (inactive).
To `O=C(CN1CCCCCC1)Nc1ccc(Br)cc1[N+](=O)[O-]` belongs 7% (inactive).
`C[C@H]1CN([C@@H](C)CO)C(=O)Cc2cc(NC(=O)Cn3cnnn3)ccc2O[C@@H]1CN(C)Cc1ccc(-c2ccccc2)cc1`: the activation was -17.4% (inactive).
To `C[C@@H]1CN([C@H](C)CO)C(=O)c2cccc(NC(=O)Nc3ccc4c(c3)OCO4)c2O[C@H]1CN(C)C(=O)Nc1ccc(F)cc1` belongs -11.4% (inactive).
To `Cc1cc(NC(C)C)n2c(nc3ccccc32)c1C#N` belongs 4.84% (inactive).
`Cc1nc2ccccc2nc(=O)c1NNc1ccc([N+](=O)[O-])cc1`: the activation was -4.75% (inactive).
In the case of `COc1ccc2c3c([nH]c2c1)[C@H](CO)N(C(=O)Nc1ccc(F)cc1)CC31CCN(C(=O)Nc2c(C)noc2C)CC1`, the activation was -8.35% (inactive).
For the compound `COc1cccc(-c2ccc3n(c2=O)C[C@@H]2[C@@H](CO)[C@H](C(=O)NC4CCC4)[C@H]3N2C)c1`, the activation is 7.74% (inactive).
To `CC(=O)N(C)C[C@@H]1Oc2ccc(N)cc2CC(=O)N(C)C[C@H]1C` belongs -4.42% (inactive).
To `COCC(=O)Nc1ccc2c(c1)OC[C@H](C)NC[C@@H](C)[C@H](OC)CN(C)C2=O` belongs -5.25% (inactive); to `COCCNc1nc(N)c([N+](=O)[O-])c(NCCO)n1`, 17.8% (inactive); to `O=S(=O)(NCCc1ccc(Cl)cc1)c1cccs1`, -20.9% (inactive).
To `C[C@@H]1CN([C@@H](C)CO)C(=O)c2cccc(NC(=O)C3CC3)c2O[C@@H]1CN(C)C` belongs 21.1% (inactive).
Regarding `CCC(=O)N1[C@@H](CO)[C@@H](c2ccc(C3=CCCC3)cc2)C12CN(C(=O)COC)C2`, the activation is 3.86% (inactive).
For the compound `COCCCNC(=O)CNC(=O)c1nn(-c2ccc(OC)cc2)c(=O)c2ccccc12`, the activation was 5.37% (inactive).
The value for `O=C(CN1CCSCC1)N/N=C/c1ccc(F)cc1` was -0.738% (inactive); that for `COc1ccc(-c2cc(C(=O)N(C)Cc3ccc(OC)c(OC)c3OC)c3ccccc3n2)cc1OC` was 62.1% (active); that for `CCOC(=O)c1cc(C(=O)Nc2ccc(S(=O)(=O)Nc3ccc(OC)cc3)cc2)nn1C` was 17% (inactive).
To `CCn1c(CNC(=O)c2ccco2)nnc1SCC(=O)Nc1cccc(F)c1` belongs -2.18% (inactive); to `Cc1ccccc1C(=O)NC(=S)NC1CC1`, -11.6% (inactive).
